PubChem BioAssay (NCATS)
Results filed as inconclusive are left out. Calls of active or inactive are those of the source. Unless noted, calls come from the whole dose curve; as a rule, active = well fitted curve in either direction with a large enough effect (not every such curve was filed as active); inconclusive = small, poorly fitted or top-dose-only effect, or another doubt; inactive = flat fitted curve, though single readings scatter.

Legend:
[1] = biological target: Lysosomal acid glucosylceramidase (Homo sapiens) (UniProt P04062); assay: Glucocerebrosidase-p2 (AID 348; in the data active = potency below about 10 µM; note: potency is the fitted concentration of half-maximal effect); conditions: purified GBA, blue fluorogenic substrate, 40 min
How it was run: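 Normal human glucocerebrosidase (0.2 nM) with blue fluorogenic substrate (80 uM final) in citrate/phosphate pH 5.9 with 10mM sodium taurocholate, 0.01% tween-20; 40 min RT, NaOH/glycine stop; fluorescence Ex 365/Em 440; AC50 from a titration from 0.6 nM upwards.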

[2] = AP1 Signaling Pathway (AID 357); conditions: ME-180 AP-1-bla reporter, EGF-induced, beta-lactamase ratio, 5 h; at 7.69 µM (top of the series) unless noted; note: % is set by controls: 0 for no effect and ±100 for the full control effect
How it was run: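 Beta-lactamase reporter under AP-1 response element, ME-180 background. Stimulus: EC50 EGF. Compound exposure 5 h, 37 °C. Detection: CCF4, 2.5 h RT, 460/530 nm. Values: AC50 from titration.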

[3] = biological target: Cytochrome P450 1A2 (Homo sapiens) (UniProt P05177); assay: p450-cyp1a2 (AID 410; calls by dose curve; note: potency is the fitted concentration of half-maximal effect;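 for activity change, negative = inhibition: -100% = full effect of reference inhibitor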); conditions: recombinant CYP1A2, luciferin-ME demethylation, luminescence; series mostly up to 11.4 µM
How it was run: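 Luminescent demethylation readout: Luciferin-ME (100uM, equal to Km) turned over by 20nM CYP1A2 for 60 min at room temperature after NADPH regeneration addition, following 10 min compound preincubation. Normalization used 57 uM furafylline as full inhibition.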

[4] = NFAT Signaling Pathway (AID 444); conditions: Jurkat NFAT-bla M1, carbachol, beta-lactamase ratio, 5 h; at 7.69 µM (top of the series) unless noted;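 note: carbachol stimulus at about its EC50 of 1 µM final; % is set by controls: 0 for no effect and ±100 for the full control effect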
How it was run: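 Jurkat cells carrying an NFAT-driven β-lactamase reporter and co-transfected muscarinic M1 receptor were treated with compound plus carbachol (1 uM final, an EC50 level) for 5 h at 37 °C. CCF4 loading followed for 1 h at RT; 460/530 nm ratio gave %activity.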

[5] = Stat Signaling Pathway (AID 446); conditions: ME-180 SIE beta-lactamase reporter, IL-6 stimulated, 5 h; at 7.69 µM (top of the series) unless noted;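 note: ME-180 cervical cancer cells given 40 pM IL-6 alongside compound; SIE-controlled beta-lactamase reporter measured as 460/530 nm FRET emission ratio; % is set by controls: 0 for no effect and ±100 for the full control effect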
How it was run: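 Emission at 460 and 530 nm (excitation 405 nm) reports SIE-controlled beta-lactamase in ME-180 cells. Cells received compound with 40 pM IL-6 for 5 hrs at 37 C; data scaled between 300 pM IL-6 and 125 nM JAK-inhibitor controls.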

[6] = biological target: Glucocorticoid receptor (Homo sapiens) (UniProt P04150); assay: GR-GFP Redistribution (AID 450;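 active = compounds whose dose series gives a full or clear partial fitted curve of increased nuclear translocation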; note: potency is the fitted concentration of half-maximal effect); conditions: U2OS GR-GFP nuclear translocation, laser cytometry, 2 h
[7] = biological target: Glucocorticoid receptor (Homo sapiens) (UniProt P04150); assay: GR-EFC Redistribution (AID 451; calls by dose curve; note: potency is the fitted concentration of half-maximal effect); conditions: CHO-K1 GR-EFC translocation, beta-gal luminescence, 2 h
How it was run: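 CHO-K1 cells stably expressing nuclear-localized β-gal enzyme acceptor and GR fused C-terminally to the enzyme donor fragment; ligand-driven nuclear translocation restores β-gal by complementation. Compounds titrated up to 46 uM final, 2 h at 37 °C; luminescence read.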

[8] = biological target: Mitogen-activated protein kinase 10 (Mus musculus) (UniProt Q61831); assay: JNK3 AlphaScreen Assay (AID 530); conditions: JNK3 lysate, c-Jun phosphorylation; series mostly up to 11.4 µM;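 note: kinase came from lysate of stimulated human HepG2 cells; signal reports phosphorylation of biotinylated GST-cJun 1-79 at Ser73 with 10 µM ATP; % is set by controls: 0 for no effect and ±100 for the full control effect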
How it was run: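 Phosphorylation of biotinylated GST-cJun(1-79) at Ser73 is measured by AlphaScreen proximity luminescence. Enzyme is JNK3 in HepG2 lysates activated with interleukin-1beta and tumor necrosis factor alpha; ATP is 10 uM final.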

[9] = biological target: 3',5'-cyclic-AMP phosphodiesterase 4B (Homo sapiens) (UniProt Q07343); assay: qHTS Assay for Inhibitors of PDE-IV (AID 607; active = well fitted activation curve with a large enough effect in the main read-out, with a control signal flat, not every such curve was filed as active; note: % of control where 0% means no effect); conditions: HEK293 ACTOne CNG channel cells, membrane potential fluorescence; series mostly up to 22.9 µM
How it was run: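 The readout is membrane depolarisation from a cAMP-sensing CNG channel, detected with a potential dye at ex 535/em 590. Cells were HEK293-derived (endogenous PDE-IV) at 1000 cells/well, titrated up to 22.9 uM final.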

[10] = biological target: Cytochrome P450 2C19 (Homo sapiens) (UniProt P33261); assay: qHTS Assay for Inhibitors and Substrates of Cytochrome P450 2C19 (AID 899; active = well fitted inhibition curve with a large enough effect; note: nearly all actives have a fitted effect of over 60% in size; note: potency is the fitted concentration of half-maximal effect); conditions: recombinant CYP2C19, luciferin-H EGE luminescence; series mostly up to 11.4 µM
How it was run: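 NADPH-dependent conversion of Luciferin-H EGE (10uM, at KM) by 5nM enzyme in 50mM KPO4, 60 min at 37C following 10 min compound preincubation. Stopped with luciferin detection buffer; luminescence read after 20 min.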

[11] = biological target: Cytochrome P450 2D6 (Homo sapiens) (UniProt P10635); assay: qHTS Assay for Inhibitors and Substrates of Cytochrome P450 2D6 (AID 891; active = well fitted inhibition curve with a large enough effect; note: nearly all actives have a fitted effect of over 60% in size; note: potency is the fitted concentration of half-maximal effect); conditions: recombinant CYP2D6, luciferin-ME EGE luminescence; series mostly up to 11.4 µM
How it was run: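 Luminescent read-out of luciferin formed by 5 nM human CYP2D6 demethylating 30 uM Luciferin-ME EGE (Km level) over 60 min at room temperature after NADPH regeneration addition. Data normalized to full inhibition by 1.43 uM quinidine.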

[12] = qHTS Assay for Identification of Small Molecule Agonists for Hypoxia Response Element Signaling Pathway (AID 914; active = well fitted activation curve with a large enough effect in the signal ratio, with a control signal flat, not every such curve was filed as active; the % refers to the signal ratio; note: % of control where 0% means no effect); conditions: ME-180 (cervical carcinoma) HRE-bla reporter, beta-lactamase ratio, CoCl2, 17 h; activation: hits give high values
How it was run: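 Compounds in a titration series were added to ME-180 reporter cells alongside an EC50 level of CoCl2. After 17 hours, beta-lactamase activity was read as the 460nm/530nm emission ratio of CCF4, giving AC50 values.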

Sequence of 3',5'-cyclic-AMP phosphodiesterase 4B (Homo sapiens) (Q07343 whole entry, looked up): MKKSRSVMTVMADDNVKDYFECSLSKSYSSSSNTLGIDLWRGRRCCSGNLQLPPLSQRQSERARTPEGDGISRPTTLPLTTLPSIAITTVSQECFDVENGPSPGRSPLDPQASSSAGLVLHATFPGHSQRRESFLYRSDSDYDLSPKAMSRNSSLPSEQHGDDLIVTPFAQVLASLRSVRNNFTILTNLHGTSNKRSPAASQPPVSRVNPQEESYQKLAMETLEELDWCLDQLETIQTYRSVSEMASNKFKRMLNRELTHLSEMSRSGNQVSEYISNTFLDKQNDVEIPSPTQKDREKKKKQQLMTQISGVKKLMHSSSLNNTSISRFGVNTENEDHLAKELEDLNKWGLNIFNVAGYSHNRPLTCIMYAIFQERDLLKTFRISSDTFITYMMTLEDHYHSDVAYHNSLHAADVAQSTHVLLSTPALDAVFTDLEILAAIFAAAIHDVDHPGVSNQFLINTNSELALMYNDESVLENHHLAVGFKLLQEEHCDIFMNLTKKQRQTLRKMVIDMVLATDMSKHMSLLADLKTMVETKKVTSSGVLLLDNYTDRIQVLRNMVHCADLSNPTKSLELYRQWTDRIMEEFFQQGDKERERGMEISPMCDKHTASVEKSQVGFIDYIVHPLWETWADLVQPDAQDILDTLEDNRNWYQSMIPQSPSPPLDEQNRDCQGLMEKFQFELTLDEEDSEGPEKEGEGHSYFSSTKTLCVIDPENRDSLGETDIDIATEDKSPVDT
Sequence of Cytochrome P450 2C19 (Homo sapiens) (P33261 whole entry, looked up): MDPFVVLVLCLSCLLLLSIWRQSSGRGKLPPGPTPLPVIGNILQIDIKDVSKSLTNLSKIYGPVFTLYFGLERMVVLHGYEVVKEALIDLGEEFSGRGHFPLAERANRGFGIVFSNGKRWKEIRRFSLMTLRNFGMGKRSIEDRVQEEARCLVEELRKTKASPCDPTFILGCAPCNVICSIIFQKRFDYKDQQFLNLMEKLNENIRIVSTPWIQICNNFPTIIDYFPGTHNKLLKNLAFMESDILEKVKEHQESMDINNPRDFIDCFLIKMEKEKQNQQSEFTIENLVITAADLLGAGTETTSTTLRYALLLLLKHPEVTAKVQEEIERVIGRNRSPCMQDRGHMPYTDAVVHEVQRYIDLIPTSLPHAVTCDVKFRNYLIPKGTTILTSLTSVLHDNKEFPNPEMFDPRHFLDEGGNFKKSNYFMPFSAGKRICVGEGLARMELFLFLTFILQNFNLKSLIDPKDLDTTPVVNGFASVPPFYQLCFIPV
Sequence of Cytochrome P450 1A2 (Homo sapiens) (P05177 whole entry, looked up): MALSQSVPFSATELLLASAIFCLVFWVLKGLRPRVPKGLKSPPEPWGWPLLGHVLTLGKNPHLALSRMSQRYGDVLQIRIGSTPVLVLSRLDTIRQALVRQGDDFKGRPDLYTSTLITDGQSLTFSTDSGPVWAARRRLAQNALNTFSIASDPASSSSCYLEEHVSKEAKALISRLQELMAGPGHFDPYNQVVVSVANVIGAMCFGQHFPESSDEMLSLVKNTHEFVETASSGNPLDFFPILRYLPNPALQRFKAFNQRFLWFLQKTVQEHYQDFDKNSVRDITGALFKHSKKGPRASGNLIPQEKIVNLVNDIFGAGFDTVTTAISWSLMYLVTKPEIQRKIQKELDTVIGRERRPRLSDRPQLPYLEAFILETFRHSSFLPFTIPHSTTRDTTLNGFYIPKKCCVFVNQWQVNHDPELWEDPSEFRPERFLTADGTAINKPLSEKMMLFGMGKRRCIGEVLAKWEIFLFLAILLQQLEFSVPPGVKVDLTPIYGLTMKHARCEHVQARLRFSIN
Sequence of Glucocorticoid receptor (Homo sapiens) (P04150 whole entry, looked up, the tested form may be a part): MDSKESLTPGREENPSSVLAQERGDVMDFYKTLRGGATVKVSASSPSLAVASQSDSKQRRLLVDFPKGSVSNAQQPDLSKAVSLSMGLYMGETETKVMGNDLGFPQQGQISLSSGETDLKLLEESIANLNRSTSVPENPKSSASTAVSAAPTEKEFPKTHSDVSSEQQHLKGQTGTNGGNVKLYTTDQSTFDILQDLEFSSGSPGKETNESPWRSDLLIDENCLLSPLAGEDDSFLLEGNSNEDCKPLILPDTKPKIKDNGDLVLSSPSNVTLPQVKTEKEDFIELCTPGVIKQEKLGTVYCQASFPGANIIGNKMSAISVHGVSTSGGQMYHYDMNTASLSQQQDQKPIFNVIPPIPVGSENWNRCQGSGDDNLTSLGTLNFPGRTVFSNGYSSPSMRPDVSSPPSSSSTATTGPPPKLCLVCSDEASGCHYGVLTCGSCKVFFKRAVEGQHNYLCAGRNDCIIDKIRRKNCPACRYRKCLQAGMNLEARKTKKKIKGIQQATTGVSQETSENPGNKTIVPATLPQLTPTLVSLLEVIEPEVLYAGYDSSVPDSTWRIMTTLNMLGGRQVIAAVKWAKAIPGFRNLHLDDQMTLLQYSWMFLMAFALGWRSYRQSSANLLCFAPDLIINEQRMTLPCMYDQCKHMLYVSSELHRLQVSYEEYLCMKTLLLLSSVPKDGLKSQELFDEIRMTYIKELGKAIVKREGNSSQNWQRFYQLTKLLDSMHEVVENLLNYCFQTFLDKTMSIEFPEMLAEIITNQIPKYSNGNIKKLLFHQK
Sequence of Cytochrome P450 2D6 (Homo sapiens) (P10635 whole entry, looked up): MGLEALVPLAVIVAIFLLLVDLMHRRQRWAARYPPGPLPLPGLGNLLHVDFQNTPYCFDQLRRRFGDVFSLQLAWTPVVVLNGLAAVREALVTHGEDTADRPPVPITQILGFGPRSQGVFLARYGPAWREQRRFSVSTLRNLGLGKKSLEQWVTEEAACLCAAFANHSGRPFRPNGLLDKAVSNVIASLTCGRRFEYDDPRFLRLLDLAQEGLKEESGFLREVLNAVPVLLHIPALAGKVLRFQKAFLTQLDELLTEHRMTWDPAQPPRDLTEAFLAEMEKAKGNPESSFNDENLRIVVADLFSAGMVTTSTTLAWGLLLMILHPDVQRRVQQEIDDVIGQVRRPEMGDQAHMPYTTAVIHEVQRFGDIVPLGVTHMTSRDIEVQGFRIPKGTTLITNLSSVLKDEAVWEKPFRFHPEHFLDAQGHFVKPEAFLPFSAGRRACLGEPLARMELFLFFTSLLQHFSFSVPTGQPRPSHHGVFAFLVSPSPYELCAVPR
Sequence of Lysosomal acid glucosylceramidase (Homo sapiens) (P04062 whole entry, looked up): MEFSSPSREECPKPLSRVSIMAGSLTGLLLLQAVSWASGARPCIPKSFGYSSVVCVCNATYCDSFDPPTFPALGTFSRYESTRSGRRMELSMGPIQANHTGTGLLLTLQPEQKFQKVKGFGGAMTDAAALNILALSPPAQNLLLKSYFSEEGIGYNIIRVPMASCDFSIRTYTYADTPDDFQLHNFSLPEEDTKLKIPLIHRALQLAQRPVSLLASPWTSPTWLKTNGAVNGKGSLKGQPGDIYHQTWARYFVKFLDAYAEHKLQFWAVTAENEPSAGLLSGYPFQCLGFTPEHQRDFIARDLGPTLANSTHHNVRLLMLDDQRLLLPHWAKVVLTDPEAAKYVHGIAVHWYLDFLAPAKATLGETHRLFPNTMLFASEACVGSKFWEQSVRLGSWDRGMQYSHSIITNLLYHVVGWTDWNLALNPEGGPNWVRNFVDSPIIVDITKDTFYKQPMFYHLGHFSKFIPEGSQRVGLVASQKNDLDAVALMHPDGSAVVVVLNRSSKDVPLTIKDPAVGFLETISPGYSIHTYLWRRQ

Nc1ccc2[nH]cc(CCC(=O)O)c2c1
inactive: Potency [1] > 11.4 µM | activity change, negative = inhibition [2] 4.94% | Potency [3] | activity change, negative = inhibition [4] 4.67% | activity, negative = inhibition [5] 6.65% | Potency [6] > 46 µM | Potency [7] > 9.22 µM | Potency [8] | Potency [9] | Potency [10]

S=c1c2[nH]cnc2ncn1CCSc1ncnc2nc[nH]c12
inactive: Potency [1] > 11.4 µM | activity change, negative = inhibition [2] -5.47% | Potency [3] | activity change, negative = inhibition [4] 23.1% | activity, negative = inhibition [5] 7.7% | Potency [6] > 46 µM | Potency [7] > 9.22 µM | Potency [8] | Potency [9] | Potency [10]

Oc1c(Br)cc(Br)cc1CN(Cc1cc(Br)cc(Br)c1O)C1CCCCC1
active: Potency [3] 3.16 µM | Potency [11] 0.251 µM | Potency [10] 0.316 µM
inactive: Potency [1] > 11.4 µM | activity change, negative = inhibition [2] 6.04% | activity change, negative = inhibition [4] 5.11% | activity, negative = inhibition [5] -17.9% | Potency [6] > 46 µM | Potency [7] > 9.22 µM | Potency [8] | Potency [9]

COc1ccc(-c2cc([C@H](O)[C@@H]3CCCCN3)c3ccccc3n2)cc1
inactive: Potency [1] > 11.4 µM | activity change, negative = inhibition [2] 27.7% | activity change, negative = inhibition [3] -11% [at 2.29 µM] | activity change, negative = inhibition [4] 23.2% | activity, negative = inhibition [5] 2.85% | Potency [6] > 46 µM | Potency [7] > 9.22 µM | Potency [8] | Potency [9]
active: Potency [11] 3.16 µM | Potency [10] 3.98 µM

CC(C)(C)COS(=O)OCC(C)(C)C
inactive: Potency [1] > 11.4 µM | activity change, negative = inhibition [2] -7.58% | Potency [3] | activity change, negative = inhibition [4] 3.4% | activity, negative = inhibition [5] 13.1% | Potency [6] > 46 µM | Potency [7] > 9.22 µM | Potency [8] | Potency [9] | Potency [10]

Cc1cn(CC[C@H](N)C(=O)O)c(=O)[nH]c1=O
inactive: Potency [1] > 11.4 µM | activity change, negative = inhibition [2] 0.888% | Potency [3] | activity change, negative = inhibition [4] -6.68% | activity, negative = inhibition [5] 16.3% | Potency [6] > 46 µM | Potency [7] > 9.22 µM | Potency [8] | Potency [9] | Potency [10]

O=C(SCc1cccc2ccccc12)c1ccc(Cl)cc1
inactive: Potency [1] > 11.4 µM | activity change, negative = inhibition [2] 9.24% | activity change, negative = inhibition [4] -5.94% | activity, negative = inhibition [5] 7% | Potency [6] > 46 µM | Potency [7] > 9.22 µM | Potency [8] | Potency [9]
active: Potency [3] 0.794 µM | Potency [10] 1.58 µM

c1ccc2c(CSCc3cccc4ccccc34)cccc2c1
inactive: Potency [1] > 11.4 µM | activity change, negative = inhibition [2] 6.44% | activity change, negative = inhibition [4] -28.7% | activity, negative = inhibition [5] 17.1% | Potency [6] > 46 µM | Potency [7] > 9.22 µM | Potency [8] | Potency [9]
active: Potency [3] 3.98 µM | Potency [10] 0.126 µM

N#CC(C#N)=CNCCN1CCN(C=C(C#N)C#N)CC1
inactive: Potency [1] > 11.4 µM | activity change, negative = inhibition [2] 2.96% | activity change, negative = inhibition [3] -15.5% [at 2.29 µM] | activity change, negative = inhibition [4] 2.39% | activity, negative = inhibition [5] 3.44% | Potency [6] > 46 µM | Potency [7] > 9.22 µM | Potency [8] | Potency [9] | Potency [10]

O=C(O)C/C(=C\c1ccco1)C(=O)O
inactive: Potency [1] > 11.4 µM | activity change, negative = inhibition [2] 8.65% | activity change, negative = inhibition [3] -11.8% [at 2.29 µM] | activity change, negative = inhibition [4] 9.1% | activity, negative = inhibition [5] 7.2% | Potency [6] > 46 µM | Potency [7] > 9.22 µM | Potency [8] | Potency [9] | Potency [10]

C[N+](C)(C)c1nc(N)nc2c1ncn2[C@H]1O[C@@H](CO)[C@@H](O)[C@H]1O
inactive: Potency [1] > 11.4 µM | activity change, negative = inhibition [2] 6.27% | activity change, negative = inhibition [3] -4.9% [at 2.29 µM] | activity change, negative = inhibition [4] 2.16% | activity, negative = inhibition [5] -3.17% | Potency [6] > 46 µM | Potency [7] > 9.22 µM | Potency [8] | Potency [9] | Potency [10]

C[N+](C)(N)CCC[N+](C)(C)N
inactive: Potency [1] > 11.4 µM | activity change, negative = inhibition [2] 6.06% | Potency [3] | activity change, negative = inhibition [4] 24.5% | activity, negative = inhibition [5] 8.44% | Potency [6] > 46 µM | Potency [7] > 9.22 µM | Potency [8] | Potency [9] | Potency [11] | Potency [10]

CN(C)Cc1ccc(C(C)(C)C)cc1-c1cc(C(C)(C)C)ccc1CN(C)C
active: Potency [3] 3.98 µM
inactive: Potency [1] > 11.4 µM | activity change, negative = inhibition [2] -1.36% | activity change, negative = inhibition [4] 6.36% | activity, negative = inhibition [5] -4.38% | Potency [6] > 46 µM | Potency [7] > 9.22 µM | Potency [8] | Potency [9] | Potency [10]

Nc1ccc(S(=O)(=O)NCCS(=O)(=O)O)cc1
inactive: Potency [1] > 11.4 µM | activity change, negative = inhibition [2] -2.08% | activity change, negative = inhibition [3] -3.1% [at 2.29 µM] | activity change, negative = inhibition [4] 6.94% | activity, negative = inhibition [5] -3.3% | Potency [6] > 46 µM | Potency [7] > 9.22 µM | Potency [8] | Potency [9] | Potency [11] | activation [12] -1.31%

CN(C)CCN(c1ccccn1)c1ccccn1
inactive: Potency [1] > 11.4 µM | activity change, negative = inhibition [2] 11.2% | Potency [3] | activity change, negative = inhibition [4] 7.47% | activity, negative = inhibition [5] 11.4% | Potency [6] > 46 µM | Potency [7] > 9.22 µM | Potency [8] | Potency [9] | Potency [10]
